Compound activity as filed in PubChem.
Rows were chosen to be rich in hits. Some 18% of all compounds tested hit in one or more screens of this group.
TDP1 cell CPT – growth inhibition of DT40 Tdp1-/-;hTDP1 cells with camptothecin (screen for TDP1 inhibitors); chicken DT40 Tdp1-/-;hTDP1 cells + 20 nM CPT, ATP luminescence, 48 h; Potency, µM (doses to about 46.2 µM), for the others: at the top dose activity change, negative = growth inhibition, hits mostly inhibitors; 12% of 420,000 active; also: potency is read from the fitted curve at half-maximal effect; % is scaled to controls: 0 for no effect and ±100 for the full control effect; nearly all actives have a fitted effect of over 55% in size
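Cell growth measured by CellTiter-Glo luminescence after a minimum 48 h, 37 C compound exposure with 20 nM CPT in Tdp1-knockout DT40 cells stably expressing hTDP1, seeded 400/well; qHTS titration format.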
TGFb inhibitor – blocks TGF-b signaling | HepG2 CAGA-GFP TGF-b/SMAD3 reporter, GFP fluorescence, 18 h; TGF-beta stimulated, 500 pg/mL final | 1.2% of 410,000 active | Potency, µM (doses to about 46.1 µM), without a hit: at the top dose activity, negative = inhibition, usual class: inhibitors | AID 588855; also: potency is read from the fitted curve at half-maximal effect; % is scaled to controls: 0 for no effect and ±100 for the full control effect; nearly all actives have a fitted effect of over 65% in size
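Read-out: total well GFP (ex488/em500-530) summed from mean per-cell fluorescence. Cells: HEPG2 CAGA-GFP, 1% FBS DMEM, 18 h at 37 degrees C with 500 pg/mL final TGF-beta. Unstimulated wells served as the full-inhibition control; stimulated DMSO wells = 0%.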
IL1B secr inh – inhibitors of inflammasome signaling (IL-1 beta secretion) | THP-1 LPS/ATP IL-1B secretion, AlphaLISA, 16 h; hits give low values | activity change, % at 57.5 µM | 4.7% of 360,000 active | AID 743279; in the data active = activity change below about -50%; inconclusive = mostly about -30% to -49%; also: % is scaled to controls: 0 for no effect and ±100 for the full control effect
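THP-1 cells pretreated 1 hr with compounds (up to 57.5 uM final), then stimulated with LPS (250 ng/mL final) plus ATP (1.25 mM final); secreted IL-1B measured by AlphaLISA after 16 hr, decreased signal indicating inhibition.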
TDP1 cell noCPT – qHTS for Inhibitors of human tyrosyl-DNA phosphodiesterase 1 (TDP1): qHTS in cells in absence of CPT; DT40 Tdp1-/- hTDP1 cells, no CPT, ATP luminescence, 48 h; Potency, µM (titrated, usually from 46.2 µM), inactives show at the highest dose activity change, negative = growth inhibition, hits mostly inhibitors; 15% of 420,000 active; also: potency is read from the fitted curve at half-maximal effect; % is scaled to controls: 0 for no effect and ±100 for the full control effect; nearly all actives have a fitted effect of over 55% in size
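Stably hTDP1-transfected Tdp1-null chicken DT40 cells were treated with library compounds minus camptothecin and grown for at least 48 hr at 37 °C, after which cellular ATP was quantified by luminescence.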
HepG2 tox-1 – kills HepG2 cells in TGF-b inhibitor counter-screen. HepG2 CAGA-GFP viability, ATP luminescence, 18 h. Potency, µM (doses to about 46.1 µM), for the others: at the top dose activity change, negative = cytotoxicity, hits mostly cytotoxic. 0.76% of 410,000 active. AID 588856; also: potency is read from the fitted curve at half-maximal effect
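CellTiter-Glo luminescence gave cytotoxicity after 18 hours at 37 degrees C. The cells were HepG2 CAGA-GFP in 1% FBS DMEM, stimulated with 500 pg/mL TGF-beta after compound addition. %Activity was normalised to no-cell wells (complete cell-killing) and DMSO (no toxicity), and curves were fitted and classified.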
TDP1 inh – blocks human tyrosyl-DNA phosphodiesterase 1 | Q9NUW8 | Potency, µM (top dose mostly 130 µM), for the others: top-dose activity change, negative = inhibition, actives largely listed as inhibitors | 0.28% of 350,000 active | recombinant TDP1, AlphaScreen DNA substrate cleavage; also: potency is read from the fitted curve at half-maximal effect; % is scaled to controls: 0 for no effect and ±100 for the full control effect; nearly all actives have a fitted effect of over 40% in size
Target sequence (Q9NUW8 whole entry, looked up): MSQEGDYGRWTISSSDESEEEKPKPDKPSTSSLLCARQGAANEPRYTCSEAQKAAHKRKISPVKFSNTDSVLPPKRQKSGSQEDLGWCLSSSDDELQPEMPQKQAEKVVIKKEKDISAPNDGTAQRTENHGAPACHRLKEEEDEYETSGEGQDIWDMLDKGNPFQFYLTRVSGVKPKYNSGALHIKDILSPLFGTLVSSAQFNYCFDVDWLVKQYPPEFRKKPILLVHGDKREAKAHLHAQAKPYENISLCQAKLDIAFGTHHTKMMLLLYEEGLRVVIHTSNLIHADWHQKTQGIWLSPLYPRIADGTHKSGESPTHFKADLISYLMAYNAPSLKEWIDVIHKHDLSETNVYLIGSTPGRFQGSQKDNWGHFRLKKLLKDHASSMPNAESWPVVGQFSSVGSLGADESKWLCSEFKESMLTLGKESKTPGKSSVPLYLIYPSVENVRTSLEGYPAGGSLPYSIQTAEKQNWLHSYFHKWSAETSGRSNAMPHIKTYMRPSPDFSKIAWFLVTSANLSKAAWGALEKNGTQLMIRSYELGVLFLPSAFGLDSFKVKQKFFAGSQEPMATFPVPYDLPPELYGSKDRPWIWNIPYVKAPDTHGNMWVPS
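Signal: AlphaScreen proximity between streptavidin donor and anti-FITC acceptor beads on intact substrate. Reaction: Tdp1 1 nM, substrate 15 nM final, 5 min RT after 15 min compound preincubation.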
TGFb confirm – TGF-b pathway inhibition, cherry-pick retest; 63% of 1,600 active; HepG2 CAGA-GFP TGF-b reporter, GFP fluorescence, 18 h; cells stimulated with TGF-beta, 500 pg/mL; Potency, µM (series often up to 46.1 µM), for the others: at the top dose activity, negative = inhibition, actives largely listed as inhibitors; shares compounds with TGFb inhibitor; also: potency is read from the fitted curve at half-maximal effect; % is scaled to controls: 0 for no effect and ±100 for the full control effect; nearly all actives have a fitted effect of over 65% in size
HepG2 tox-2 – toxic to HepG2 cells in TGF-b counterscreen; HepG2 CAGA-GFP viability, ATP luminescence, 18 h; cells stimulated with TGF-beta, 500 pg/mL; Potency, µM (doses to about 46.1 µM), inactives show at the highest dose activity, negative = cytotoxicity, hits mostly inhibitors; 27% of 1,600 active; shares compounds with TGFb inhibitor; also: potency is read from the fitted curve at half-maximal effect; % is scaled to controls: 0 for no effect and ±100 for the full control effect; nearly all actives have a fitted effect of over 70% in size
TGFb CCL64 inh – orthogonal confirmation of TGF-b inhibitors in CCL64 cells | shares compounds with TGFb inhibitor | CCL64 CAGA-GFP reporter, TGF-b stimulated, GFP fluorescence, 18 h | 41% of 1,600 active | Potency, µM (top dose mostly 46.1 µM), inactives show at the top dose activity, negative = inhibition, most hits filed as inhibitors | AID 720536; also: potency is read from the fitted curve at half-maximal effect; nearly all actives have a fitted effect of over 65% in size
COP TGFb inh – blocks TGF-b signaling in HepG2 COP reporter; shares compounds with TGFb inhibitor; HepG2 COP-GFP TGF-b reporter, GFP fluorescence, 18 h; cells stimulated by added recombinant TGF-beta; Potency, µM (series often up to 46.1 µM), for inactives: at the top dose activity, negative = inhibition, usual class: inhibitors; 3% of 1,600 active; also: potency is read from the fitted curve at half-maximal effect; nearly all actives have a fitted effect of over 70% in size
Numbers without * were called inactive; ? = inconclusive; · = not tested or not shown; ! = a repeat was not active; [ ] = another dose, or the depositor's remark. Unless noted, calls follow the shape of the dose curve; as a rule, active = well fitted curve in the direction sought with a large enough effect; inconclusive = small, poorly fitted or top-dose-only effect, or another doubt; inactive = no such curve, though single readings can be large; an effect the other way counts as inactive or inconclusive.

SMILES	TDP1 cell CPT	TGFb inhibitor	IL1B secr inh	TDP1 cell noCPT	HepG2 tox-1	TDP1 inh	TGFb confirm	HepG2 tox-2	TGFb CCL64 inh	COP TGFb inh
Cc1ccc(NS(=O)(=O)c2ccc(-n3cccn3)cc2)c(Cl)c1	?	-2.3%	26.0	?	-8.7%	·	·	·	·	·
O=C(Nc1nnc(-c2cccs2)o1)c1cc(-c2ccccc2)nc2ccccc12	13µM*	11.2µM*	81.8	14.6µM*	-10.7%	10.5%	11.6µM*	?	14.6µM*	26.6%
CC(=O)N/N=C/c1c(C)[nH]n(-c2ccccc2)c1=O	-16.3%	-2.9%	-0.3	?	1.1%	7.9%	·	·	·	·
Cc1ccc(CNc2ccc(O)cc2)cc1	?	10µM*	-95.2*	16.4µM*	-102.8%	5.2%	23.1µM*	?	?	?
O=S(=O)(NCCOc1ccccc1Cl)c1ccc2oc3ccccc3c2c1	-29.2%	15.8µM*	35.3	?	-28.6%	·	18.4µM*	?	?	88.0%
CCC(=O)Nc1c(C#N)c2nc3ccccc3nc2n1C1CCCCC1	-4.5%	-2.3%	19.6	-14.1%	8.8%	0.0%	·	·	·	·
COc1ccc(/C=C/C(=O)c2ccccc2)cc1Cn1nnc2ccccc21	?	8.91µM*	-99.3*	23.1µM*	-17.2%	2.7%	6.51µM*	23.1µM*	23.1µM*	0.1%
CCc1ccc2occ(CC(=O)Nc3sc4c(c3C(=O)NCCOC)CCCC4)c2c1	?	-3.7%	·	?	-21.6%	2.5%	·	·	·	·
CC(=O)Nc1c(Br)cc2c(c1Br)Cc1cc([N+](=O)[O-])ccc1-2	?	0.0%	7.4	?	-18.1%	·	·	·	·	·
CC1=C(C(=O)N2CCOCC2)CC(CC(=O)NC2CC2)C(=O)N1CCC1=CCCCC1 (centres undefined)	-3.8%	1.9%	-7.0	2.8%	0.3%	·	·	·	·	·
COc1ccc(-c2nc(CN3CCC(C(=O)NC4CCN(Cc5ccccc5)CC4)CC3)c(C)o2)cc1OC	-25.7%	2.7%	-29.7	-26.0%	7.6%	4.0%	·	·	·	·
NC(=O)c1ccsc1NC(=O)c1ccc(S(=O)(=O)N2CCCc3ccccc32)cc1	16.4µM*	11.2µM*	0.0	18.4µM*	-16.0%	-1.3%	5.17µM*	?	16.4µM*	-1.1%
CSc1nc(NCc2ccco2)c2sc3nc(C(C)C)c4c(c3c2n1)CC(C)(C)OC4	-10.8%	-2.5%	-17.3	-22.3%	9.5%	3.9%	·	·	·	·
O=[N+]([O-])c1cccc(-c2cc3cccc[n+]3cc2-c2cccc([N+](=O)[O-])c2)c1	-9.9%	3.9%	18.0	-12.0%	-5.5%	2.5%	·	·	·	·
O=C(CN1CCN(Cc2ccccc2)CC1)NNC(=O)c1ccccc1	-0.7%	3.1%	16.0	16.8%	3.9%	1.2%	·	·	·	·
COC(=O)c1sc(NC(=O)c2cc(-c3ccccc3)nc3ccccc23)c(C#N)c1C	8.2µM*	5.01µM*	7.2	7.31µM*	-46.0%	1.0%	4.61µM*	?	3.26µM*	44.5%
O=C(COc1coc(CN2CCc3ccccc3C2)cc1=O)N1CCOCC1	2.9%	-16.2%	12.1	-8.2%	6.5%	-4.9%	·	·	·	·
CN1CCN(c2ccc(S(=O)(=O)N3CCCCC3)cc2NC(=O)c2ccc(C#N)cc2)CC1	-1.8%	9.3%	14.5	4.0%	0.2%	3.2%	·	·	·	·
CCCC[C@H]1COCCS(=O)(=O)N1Cc1ccc(Br)cc1	?	10µM*!	-16.1	?	0.3%	·	?	-17.1%	?	15.9%
CCN(c1ccccc1)S(=O)(=O)c1ccc2c(c1)CC(C)N2C(=O)C1CC1 (centres undefined)	?	?	-7.0	-20.4%	-15.8%	-2.5%	·	·	·	·
O=C(NCC(c1ccco1)N1CCc2ccccc21)C(=O)Nc1ccc(F)cc1F (centres undefined)	4.11µM*	?	1.0	3.26µM*	9.2%	·	13µM*	0.3%	11.6µM*	-1.8%
c1ccc2c(c1)CCN(c1ncnc3nc[nH]c13)C2	?	?	24.6	?	-3.0%	5.3%	·	·	·	·
O=S(=O)(Nc1cc(Cl)ccc1-n1cncn1)c1cc(Br)ccc1Br	25.9µM*	10µM*	-54.2*	5.8µM*	-42.1%	-2.1%[56.1 µM]	20.6µM*	?	20.6µM*	41.3%
Cc1ccc(NC(=O)CN(C)c2ccc(S(=O)(=O)N3CCN(C)CC3)cn2)cc1	?	4.3%	7.9	?	-13.1%	2.0%	·	·	·	·
CC1CCCCC1NC(=O)CCCn1c(=S)[nH]c2ccsc2c1=O (centres undefined)	-0.3%	-1.3%	0.0	0.9%	7.7%	6.5%	·	·	·	·
Cc1ccc(C(=O)Nc2cccc3[nH]c(C(F)(F)F)nc23)cc1	?	11.2µM*	-12.2	?	-15.8%	·	14.6µM*	?	?	53.8%
Cc1ccc2nc(-c3ccco3)c(CC3CCCCC3)n2c1	13µM*	10µM*	-16.9	10.3µM*	-32.1%	·	?	?	20.6µM*	16.3%
O=C1CS(=O)(=O)N(Cc2ccccc2F)c2ccc(Br)cc21	-5.5%	12.6µM*	21.4	-15.6%	-24.1%	·	?	?	?	37.5%
